PubChem BioAssay AID2314 (National Center for Advancing Translational Sciences (NCATS), 2010)
Screen size: about 300,000 compounds; about 37,000 (12%) were called active. This excerpt belongs to a sample that is enriched for actives. Values without a mark were called inactive. No stated cut-off is given here; in the data, active means max response mostly above about 13% (no sharp cut-off); inactive means mostly below about 14%.

Test: Cycloheximide Counterscreen for Small Molecule Inhibitors of Shiga Toxin; further: read at 38.3 µM for the half of the compounds with a filed dose; 0% is about no effect
Settings: cell reporter, cycloheximide protein synthesis inhibition counterscreen; stronger effect = higher value
In the case of `CCO[C@@H]1OC(C(=O)NCc2nc3ccccc3[nH]2)=C[C@H](C2CCCCC2)[C@H]1CCCO`, the max response is reported as -1.94%. Work on `Cc1cn(C2C=CC(CO)O2)c(=O)[nH]c1=O` (configuration not stated) yielded a max response of -1.84%. With `COc1ccccc1Oc1ccc(S(=O)(=O)Nc2cccnc2)cc1` the max response was -1.76%. For `Cc1ccccc1Nc1nc(N)nc(CSc2ccccc2)n1`, the max response was 67% (active). In the case of `N#Cc1ccc(C2N=C(c3ccccc3)NO2)cc1` (configuration not stated), the max response is reported as 50.7% (active). `CC1=C(C(=O)NC2CC(C)(C)Cc3c2cnn3-c2ccc(C)cc2)OCCO1` (configuration not stated) showed a max response of 10.7%. `CCCCn1c(N)c(N(CCC(C)C)C(=O)c2ccc([N+](=O)[O-])o2)c(=O)[nH]c1=O` showed a max response of -1.97%. `COc1ccc(S(=O)(=O)NCCCCOc2ccc(Cl)cc2)cc1` showed a max response of -3.02%. `COc1ccc(C(=O)OCC(=O)Nc2cccc(C(C)=O)c2)cc1OC` showed a max response of 9.48%. `O=C(NNC(=O)C1CCN(c2ncccn2)CC1)c1ccccc1` gave a max response of -2.14%. In the case of `C/C(=N\NS(=O)(=O)c1ccc(Cl)cc1)c1ccc(NC(=O)c2ccco2)cc1`, the max response is reported as 34.2% (active). Compound `O=C(NCc1ccco1)C(=O)c1cn(CC(=O)N2CCCCCC2)c2ccccc12` has a max response of 2.39%. Work on `CC1CCCN(CCCNC(=O)CN2C(=O)COc3ccc(S(=O)(=O)N4CCOCC4)cc32)C1` (configuration not stated) yielded a max response of -6.25%. With `CCn1ccnc1CN(C)Cc1nc(-c2ccc3c(c2)OCO3)no1` the max response was 28.4% (active). With `O=C(Nc1ccccc1)c1cccnc1Nc1ccccc1` the max response was 15%. In the case of `Cc1nc(-c2ccccc2)cn2c1nc1ccccc12`, the max response is reported as 12.4%. Work on `CS(=O)(=O)N1CCc2cc(C(=O)Nc3ccccc3)ccc21` yielded a max response of -1.85%. `CS(=O)(=O)N1CCN(CC(=O)NC2CCCC2)CC1` gave a max response of 2.24%. Compound `CN(Cc1ccc(F)cc1Cl)S(=O)(=O)c1cccs1` has a max response of 15.3%. `Cc1ccc(S(=O)(=O)N(CC(O)CN2C(=O)NC(C)(C)C2=O)c2cccc([N+](=O)[O-])c2)cc1` (configuration not stated) showed a max response of -3.67%. For `O=C(C1CC(=O)N(C2CCCCC2)C1)N1CCN(c2ccccc2)CC1` (configuration not stated), the max response was -1.46%. `COc1ccc(C(C)C)cc1S(=O)(=O)Nc1ncn[nH]1` showed a max response of -4.29%. For `COc1cccc(-n2c(SCC(=O)c3c[nH]c4ccccc34)nc3ccccc3c2=O)c1`, the max response was -2.32%. For `COC(=O)N/N=C/c1ccc(-c2ccc(Cl)c(Cl)c2)o1`, the max response was 51.5% (active). `COc1ccc(CC(=O)NC(C)CCc2ccccc2)cc1` (configuration not stated) gave a max response of -0.862%. `O=C(Nc1ccncc1)c1ccccc1[N+](=O)[O-]` showed a max response of -7.9%. For `O=C(c1cc(-c2cccs2)on1)N1CCCCC1`, the max response was 50.6% (active). For `Cc1ccc(O)c(CNc2nc3ccccc3n2C)c1`, the max response was 35% (active). In the case of `CS(=O)(=O)Nc1ccccc1N=C(c1ccccc1)c1ccccc1`, the max response is reported as -4.16%. With `CCn1c(C)c(C)c2cc(C(=O)N3CCN(c4cccc(C)c4C)CC3)ccc21` the max response was -3.95%. `OC1CCCN(c2ncnc3c2nnn3Cc2c(F)cccc2Cl)C1` (configuration not stated) gave a max response of 7.82%. `Cc1cc(OCC(=O)NCC(O)c2ccccc2)c2c(C)c(C)c(=O)oc2c1` (configuration not stated) gave a max response of 8.74%. `COc1cccc(CNC(=O)C2CCCN(c3ncnc4c3nc3n4CCCCC3)C2)c1` (configuration not stated) gave a max response of -1.2%. For `N/C(=N\OC(=O)CCc1ccccc1)c1ccc(Cl)cc1`, the max response was 24.7% (active). In the case of `Cc1cc2cc3c(N)[nH]nc3nc2cc1C`, the max response is reported as 20.7% (active). Work on `Cc1ccc2oc(=O)c3cnn(CC(=O)N(Cc4ccco4)C4CCCCC4)c3c2c1` yielded a max response of -5.66%. For `COc1cccc(-c2nn(-c3ccccc3)cc2/C=C(\C#N)C(=O)NCCCn2ccnc2)c1`, the max response was 10.5%. With `O=C(COC(=O)c1ccc2c(c1)OCCO2)NCc1ccccc1` the max response was 10.5%. `Cc1cccc(CC(=O)N2CCN=C2SCc2ccc([N+](=O)[O-])cc2)c1` showed a max response of -3.02%. For `O=C(C1=C[C@H](c2coc3ccccc3c2=O)C[C@H](OCc2ccc(CO)cc2)O1)N1CCN(Cc2ccccc2)CC1`, the max response was 1.24%. With `COc1ccccc1NC(=O)c1ccc2nc(N3C(=O)CCC3=O)sc2c1` the max response was 7.91%. For `O=C(NCc1ccccc1Cl)C1CCCO1` (configuration not stated), the max response was -1.7%. In the case of `Nc1cc(N)nc(SCc2cccc(F)c2)n1`, the max response is reported as 45.9% (active). Compound `O=C(Cc1csc(Nc2nc(=S)[nH]c3ccccc23)n1)NCCCN1CCN(c2cccc(Cl)c2)CC1` has a max response of 1.69%. For `CCCCCNC(=O)C1c2ccccc2Oc2ccccc21`, the max response was -1.28%. For `CC(C)(C)OC(=O)NC(Cc1ccccc1)C(=O)NC(CSC1CCCCO1)C(=O)NN` (configuration not stated), the max response was -1.92%. `O=C(CN1CCN(c2cccc(Cl)c2)CC1)Nc1ccc(S(=O)(=O)N2CCOCC2)cc1` gave a max response of -3.83%. `Cc1ccc2sc(NNC(=O)c3ccc4c(c3)OCCO4)nc2c1C` showed a max response of 5.17%. `Cc1ccsc1/C=N/NC(=O)Cc1cc(=O)[nH][nH]1` showed a max response of 4.08%. `CC(C)(C)C(=O)Nc1ccc(C(=O)N/N=C/c2ccccc2OC(=O)c2ccc(Cl)cc2Cl)cc1` gave a max response of 3.79%. Work on `Cc1c(CCC(=O)O)c(=O)oc2cc3occ(-c4ccccc4)c3cc12` yielded a max response of -1.34%. With `CCOc1ccc(N(CC(=O)NCCc2ccc(F)cc2)S(=O)(=O)c2ccccc2)cc1` the max response was 0.706%. `COc1ccc(S(=O)(=O)NC(C)C(=O)NCc2ccncc2)cc1Cl` (configuration not stated) gave a max response of -5.01%. Work on `COC(=O)CNC(=O)c1ccccc1F` yielded a max response of -2.02%. In the case of `O=C(CSc1nnc2c(n1)[nH]c1ccccc12)NC1CCCCC1`, the max response is reported as -2.06%. `O=C(Nc1cc(C(=O)Nc2ccc(S(=O)(=O)O)cc2)cc(C(=O)Nc2ccc(S(=O)(=O)O)cc2)c1)Nc1cc(C(=O)Nc2ccc(S(=O)(=O)O)cc2)cc(C(=O)Nc2ccc(S(=O)(=O)O)cc2)c1` showed a max response of -6.6%. In the case of `COc1ccc(C(=O)Nc2ccc3c(c2)OCO3)cc1OC`, the max response is reported as 57.2% (active). In the case of `Cc1cccc(N2C(=O)SC(N(CC(=O)O)c3cccc(C)c3)C2=O)c1` (configuration not stated), the max response is reported as 31.1% (active). Compound `O=C(Nc1ccc(NC(=O)c2cccs2)cc1)c1ccc2ccccc2c1` has a max response of 21.9%. With `Cn1c(=O)[nH]c(=O)c2c1nc(N1CCN(C(c3ccccc3)c3ccccc3)CC1)n2CCO` the max response was -4.67%. In the case of `O=C(COC(=O)c1c2c(nc3ccccc13)/C(=C\c1cccs1)CCC2)Nc1ccccc1Cl`, the max response is reported as 10.2%. In the case of `COc1ccc(C(=O)NCCn2nc(C)cc2C)cc1OC1CCN(C(C)=O)CC1`, the max response is reported as 1.36%. Work on `Cc1cccnc1NC(=O)CSc1nnc(COc2ccc(C(C)C)cc2)n1C` yielded a max response of -8.69%. Work on `CC(C(=O)Nc1ccc(O)c(C(=O)O)c1)N1C(=O)/C(=C/c2cccs2)SC1=S` (configuration not stated) yielded a max response of -1.39%. Compound `Cc1nc([N+](=O)[O-])cn1CC(=O)Nc1ccc2c(c1)OCO2` has a max response of -2.41%. `CC(C)Oc1ccc(/C=N/NC(=O)c2nnn(-c3nonc3N)c2CN(C)C2CCCCC2)cc1` gave a max response of -0.539%. For `COc1ccc(CC(=O)NC2CCSc3ccccc32)cc1OC` (configuration not stated), the max response was 2.51%. For `CCN1CCN(C(=O)c2ccccc2N(C)S(=O)(=O)c2ccc(C)cc2)CC1`, the max response was -3.44%. For `C=CCNC(=S)NNC(=O)COc1c(Cl)cc(Cl)cc1Cl`, the max response was -3.49%. In the case of `Cc1ccc(NC(=O)c2cccnc2C(=O)Nc2ccc(C)cc2)cc1`, the max response is reported as -2.58%. In the case of `Cc1c(C(=O)Nc2ccccc2)sc2nc3n(c(=O)c12)CCCCC3`, the max response is reported as 36.1% (active). Compound `CCn1c(/C=C/Nc2ccccc2)[n+](CC)c2ccc(C(=O)OCC(F)(F)F)cc21` has a max response of -3.17%. With `CN(C)c1nc(N)nc(CSc2ccccn2)n1` the max response was 21.5% (active). `O=C(N/N=C/c1ccccn1)c1cccc(NC(=O)c2ccc(Cl)cc2)c1` gave a max response of 13%. For `CCOC(=O)C1CCN(S(=O)(=O)c2c(C)noc2C)CC1`, the max response was -1.8%. With `CCC1CCc2c(sc(NC(C)=O)c2C#N)C1` (configuration not stated) the max response was 14.2% (active). For `CN1C(=O)/C(=C/C=C2\SCCN2C)OC1=S`, the max response was 37.4% (active). With `CNC(=O)c1cccc2nc3ccccc3nc12` the max response was 1.67%. With `O=C(CCc1ccccc1)Nc1cccc(-c2nnc(-c3ccco3)o2)c1` the max response was 1.83%. In the case of `CCOC(=O)C1CCN(Cc2nnc(-c3cccc(Br)c3)o2)CC1`, the max response is reported as -0.93%. `Cc1ccc(S(=O)(=O)N(Cc2ccccc2)c2ccccn2)cc1[N+](=O)[O-]` showed a max response of 2.38%. Compound `O=C(Nc1ccccc1)N1CCN(C2c3ccccc3-c3ccccc32)CC1` has a max response of -0.816%. In the case of `CCOC(=O)c1cccc(NS(=O)(=O)c2c(C(=O)N3CCCCCC3)c(C)n(C)c2C)c1`, the max response is reported as 1.94%. In the case of `CCOC(=O)C(C)n1cnc2c(nnn2-c2cccc(OC)c2)c1=O` (configuration not stated), the max response is reported as 35.4% (active). `COc1ccc(-c2nc(CCNC(=O)c3ccc(Br)o3)cs2)cc1` showed a max response of 13.1%. Compound `O=C(NC1CCN(Cc2ccccc2)CC1)c1ccccc1F` has a max response of -5.27%. In the case of `CN(C)CCCNC(=O)c1ccc2[nH]c3ccccc3c2c1`, the max response is reported as -1.73%. `CCCCCC1CC(COc2ccccc2)OC1=O` (configuration not stated) gave a max response of -2.67%. `CCCn1nnnc1NCc1ccc(CC)cc1` showed a max response of 15.5%. For `COc1ccc(-n2cnnc2SCC(=O)Nc2cccc(S(N)(=O)=O)c2)cc1`, the max response was -5.17%. `CCCOC(=O)Nc1ccccc1C(N)=O` gave a max response of -2.21%. Compound `CC(=O)Nc1cccc(/C(C)=N/NC(=O)c2ccccc2Cl)c1` has a max response of 8.8%. `O=C(CN1CCC(NC(=O)C2CC2)CC1)Nc1ccccc1[N+](=O)[O-]` showed a max response of 7%. `COc1ccc(-n2nc(C(=O)NCC(=O)N3CCCCCC3)c3ccccc3c2=O)cc1Cl` gave a max response of 1.06%. In the case of `O=C(Nc1ccc(Br)cn1)c1ccc([N+](=O)[O-])cc1Cl`, the max response is reported as 51.7% (active). Compound `O=C(OCc1ccc([N+](=O)[O-])cc1)c1ccccn1` has a max response of -3.03%. For `Cc1cccc(C(=O)Nc2ccc(Oc3cnccn3)cc2)c1`, the max response was 22.6% (active).
